Test results published in paper PMC4336329 (PLoS ONE, 2015).
In all, about 310,000 compounds went through this assay and about 14,000 (4.5%) showed an effect of 50% or more. Effects have a minus sign here. For the sample, strong results were picked, then their nearest neighbours and some compounds at random.

target: human ether-à-go-go-related gene (hERG) potassium channel (human, UniProt Q12809); test: primary screen, population patch clamp on CHO cells stably expressing hERG; higher = less effect of the substance
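Further: peak tail current of the secondary pulse compared with the same well before compound.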

Sequence of human ether-à-go-go-related gene (hERG) potassium channel (Q12809 whole entry, looked up): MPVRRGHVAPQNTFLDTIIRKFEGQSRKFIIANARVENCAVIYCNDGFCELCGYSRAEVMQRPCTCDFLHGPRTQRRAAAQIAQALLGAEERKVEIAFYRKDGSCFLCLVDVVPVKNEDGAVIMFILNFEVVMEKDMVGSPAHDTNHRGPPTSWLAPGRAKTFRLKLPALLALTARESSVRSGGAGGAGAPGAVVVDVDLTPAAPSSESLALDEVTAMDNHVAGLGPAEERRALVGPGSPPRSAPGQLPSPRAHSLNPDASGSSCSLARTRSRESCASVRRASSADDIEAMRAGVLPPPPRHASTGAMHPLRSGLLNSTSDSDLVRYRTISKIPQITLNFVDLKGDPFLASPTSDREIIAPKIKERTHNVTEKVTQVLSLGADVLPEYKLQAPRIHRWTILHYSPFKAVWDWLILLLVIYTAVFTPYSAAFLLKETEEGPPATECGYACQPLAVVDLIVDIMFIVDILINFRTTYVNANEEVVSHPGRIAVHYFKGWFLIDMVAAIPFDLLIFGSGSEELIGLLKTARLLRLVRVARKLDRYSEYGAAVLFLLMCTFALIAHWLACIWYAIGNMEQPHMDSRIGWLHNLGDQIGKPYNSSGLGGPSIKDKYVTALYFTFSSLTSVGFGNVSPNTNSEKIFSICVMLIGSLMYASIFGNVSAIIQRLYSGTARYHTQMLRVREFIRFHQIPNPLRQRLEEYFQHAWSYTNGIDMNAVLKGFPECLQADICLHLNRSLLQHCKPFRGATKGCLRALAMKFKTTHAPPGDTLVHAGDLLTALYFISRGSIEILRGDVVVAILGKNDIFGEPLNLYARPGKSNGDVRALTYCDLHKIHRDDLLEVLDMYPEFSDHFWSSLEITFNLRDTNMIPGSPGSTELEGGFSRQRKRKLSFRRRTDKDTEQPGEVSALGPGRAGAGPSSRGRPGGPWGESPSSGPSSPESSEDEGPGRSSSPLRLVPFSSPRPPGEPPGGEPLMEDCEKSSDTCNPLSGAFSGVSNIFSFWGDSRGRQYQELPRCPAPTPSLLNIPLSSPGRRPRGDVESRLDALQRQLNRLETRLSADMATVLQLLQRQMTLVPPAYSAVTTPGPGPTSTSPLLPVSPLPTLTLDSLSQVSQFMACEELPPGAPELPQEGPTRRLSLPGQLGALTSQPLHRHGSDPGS

| SMILES | hERG current change (%, negative = inhibition) at 10uM [%] |
| --- | --- |
| O=C(NCc1ccc(F)cc1)C1CC(=O)N(Cc2ccco2)C1 (stereo not shown) | -17 |
| C[C@@H](C(=O)NC1CCCC1)N1C(=O)N2CCc3c([nH]c4ccccc34)[C@@]2(C)C1=O | -27.5 |
| COCc1ccc(C(=O)N2CCCC(C(=O)c3ccc(SC)cc3)C2)o1 (stereo not shown) | -41.6 |
| Cl.c1ccc2c(NCC3CCCO3)nc(N3CCCCC3)nc2c1 (stereo not shown) | -72.9 |
| O=C1N/C(=N/S(=O)(=O)c2ccccc2)S/C1=C/c1cccnc1 | 1.74 |
| CCOc1ccc2[nH]c(C)c(CN3CCCCC3)c(=O)c2c1 | -13.1 |
| OCC1CCCN(Cc2cn(Cc3ccccc3)nc2-c2cc3ccccc3o2)C1 (stereo not shown) | -41.9 |
| Cc1cc(/C=C2/C(=O)N(C)C(=S)N2C)ccc1N1CCCC1 | 7.27 |
| CC(=O)c1sc2nsc(SCCN3CCCC3)c2c1N | -0.32 |
| c1ccc2c(NCC3CCCO3)nc(-c3ccncc3)nc2c1 (stereo not shown) | -14.6 |
| Cc1cc(C(=O)CSc2nn3c(=O)c(C(C)(C)C)nnc3s2)c(C)n1C | 9.61 |
| CCOC(=O)c1c(NC(=O)CCS(=O)(=O)c2ccccc2)sc2c1CCN(C)C2.Cl | -52.5 |
| O=C(Nc1cccnc1)c1cc2c(s1)-c1ccccc1OC2 | -2.06 |
| CCCn1c(/N=C/c2ccccc2O)nc2ccccc21 | 13.6 |
| COCCCNC(=O)CNC(=S)N(Cc1ccccc1)Cc1cccnc1 | -9.77 |
| COC(=O)CNC(=O)c1c(-c2ccccc2Cl)noc1C | -5.68 |
| CCc1ccccc1NC1=NCC(=O)N1Cc1ccccc1 | 4.53 |
| COc1ccc(Nc2c3c(nc4ccccc24)CCCC3)cc1OC | -73.2 |
| O=C(O)CC(CC(=O)Nc1ccc(C(=O)O)cc1)c1ccccc1 (stereo not shown) | 12.9 |
| C=CCn1c(SCC(=O)Nc2ccc(NC(=O)c3ccco3)c(OC)c2)nnc1-c1ccncc1 | -6.37 |
| NC(=O)CC(NC(=O)Cc1ccc(Br)cc1)c1ccc(NC2CCN(Cc3ccccc3)CC2)c([N+](=O)[O-])c1 (stereo not shown) | -45.8 |
| Br.C=CCn1c(=N)n(CC(=O)c2ccc(Cl)cc2)c2ccccc21 | -36.1 |

| SMILES | hERG current change (%, negative = inhibition) at 10uM [%] |
| --- | --- |
| COc1ccc(C2Nc3ccccc3C(=O)N2NS(=O)(=O)c2ccc(C)cc2)c(OC)c1 (stereo not shown) | 3.22 |
| Fc1ccc(C2NCCn3cccc32)cc1.O=C(O)/C=C/C(=O)O (stereo not shown) | -3.11 |
| O=C(CSc1nnc(COc2cccc3ccccc23)o1)N1c2ccccc2CCc2ccccc21 | 7.68 |
| Cc1ccc(Nc2nnc(SCC(=O)NC3CC3)s2)cc1 | 9.41 |
| Cc1ccccc1S(=O)(=O)Cc1ccc(C(=O)NCCCN2CCC(C)CC2)o1 | -36.2 |
| COc1ccc(S(=O)(=O)N2CCOCC2)cc1NC(=O)CCc1nc2ccccc2c(=O)[nH]1 | 21.5 |
| CN1CCN(CCC(=O)Nc2ccccc2)CC1 | -5.19 |
| COc1ccccc1CN1CCC(n2nccc2NC(=O)CCc2ccccc2)CC1 | -23.9 |
| Cc1ccc(N(Cc2ccccc2)C(=O)c2cccc(S(=O)(=O)N3CC(C)OC(C)C3)c2)cc1 (stereo not shown) | -7.01 |
| CCOC(=O)N1CCN(S(=O)(=O)c2ccc(Cl)cc2)CC1 | 0.615 |
| Cc1ccc(S(=O)(=O)N2CCCc3ccccc32)cc1C | 0.165 |
| CCc1cc(=O)oc2cc(OC(C)C(=O)NCc3ccccn3)ccc12 (stereo not shown) | 14.4 |
| COC(=O)c1cc(S(=O)(=O)NCC2CCN(Cc3cc(C)ccc3C)CC2)c[nH]1 | -11 |
| O=C(CN1C(=O)S/C(=C\c2ccc(F)cc2)C1=O)NCCCn1ccnc1 | -58.9 |
| CCOC(=O)CSc1nnc(-c2ccoc2C)n1-c1ccc(OCC)cc1 | -66.5 |
| CCCOc1ccc(C(=O)Nc2ccc3c(c2)OCO3)cc1 | 16.1 |
| COC(=O)c1cc(-c2ccccc2)sc1NC(=O)CN1C(=O)c2ccccc2C1=O | 15.9 |
| Cl.OC(CCCN1CCCCC1)(c1ccccc1)c1ccccc1 | -44 |
| CSCC[C@H](NC(=O)COc1ccc(Cl)cc1Cl)c1nc2ccccc2[nH]1 | 14.7 |
| CN1CCN(C(=O)CCc2nc3ccccc3c(=O)[nH]2)CC1 | 21.9 |
| COc1cc(NC(=O)Cn2cnc3c(nc4n3CCCCC4)c2=O)cc(OC)c1OC | 22.8 |
| COC(=O)C1=C(c2ccc(S(C)(=O)=O)cc2)C[C@@H]2CC[C@H]1N2C(=O)N1CCCCC1 | -1.44 |

| SMILES | hERG current change (%, negative = inhibition) at 10uM [%] |
| --- | --- |
| COc1ccc(NC(=O)c2cccc3cccnc23)cc1S(N)(=O)=O | 29.2 |
| Cc1sc2nc(CSc3ccccc3)nc(N3CCC(C(N)=O)CC3)c2c1C | -8.46 |
| COc1cccc(CN2CC(C(=O)NCCc3ccc(C)s3)CCC2=O)c1 (stereo not shown) | -26.5 |
| CCN1CCN(c2cc(C)c3cc(NC(=O)c4ccc(Br)o4)ccc3n2)CC1 | -56 |
| CN(C)CCOc1ccccc1Cc1ccccc1.O=C(O)CC(O)(CC(=O)O)C(=O)O | -61.9 |
| Cc1ccc(-c2n[nH]c(=S)n2/N=C/c2ccc(C(=O)O)cc2)cc1 | 3.02 |
| Br.NC1(N)OC(CN2C(=O)c3ccccc3C2=O)CS1 (stereo not shown) | -5.75 |
| CCOc1ccc2oc(C(=O)OCC(=O)NC3CCCC3)c(C)c2c1 | 11.1 |
| Cc1ccc(C#CC[N+]2(CC#Cc3ccc(C)cc3)CCCCC2)cc1.[Br-] | -106 |
| COc1ccc(C)c2sc(NNC(=O)COc3ccccc3)nc12 | 6.35 |
| CC(C)Oc1ccc(CNC2CCOC(C)(C)C2)cc1 (stereo not shown) | 18 |
| COc1ccc(CN(C2CCCC2)S(=O)(=O)c2ccc(-n3cnnn3)c(OC)c2)cc1OC | -28.1 |
| Cc1ccn2c(-c3csc(NCc4ccccc4)n3)c(C)nc2c1.Cl | -72.4 |
| CN1CCC(=O)N([C@H](CSc2ccc(Br)cc2)Cc2ccccc2)CC1 | -64.8 |
| O=C(COc1ccccc1)NCC(c1ccco1)N1CCN(c2ccccc2)CC1 (stereo not shown) | -26.6 |
| CCC(CO)NC(=O)c1cccc(S(=O)(=O)N2c3ccccc3CC2C)c1 (stereo not shown) | 2.65 |
| N#Cc1ccc(CSc2ccc(S(=O)(=O)N3CCCC3)cn2)cc1 | -67.2 |
| COc1ccc2c(=O)c(C(=O)O)c(-c3ccc4c(c3)OCO4)n(C)c2c1 | 17.2 |
| c1ccc(OCCCCN2CCOCC2)cc1 | -14.5 |
| O=C(/C=C/c1cccc(F)c1)N1CCN(c2ccccn2)CC1 | -118 |
| Cc1onc(-c2ccccc2Cl)c1C(=O)Nc1nc2ccc(S(C)(=O)=O)cc2s1 | -2.5 |
| O=C(O)C(=O)O.c1ccc(COc2ccc(OCCCCN3CCCCC3)cc2)cc1 | -70.5 |

| SMILES | hERG current change (%, negative = inhibition) at 10uM [%] |
| --- | --- |
| CCc1ccc(OCCOCC(O)CN2CCN(Cc3ccc(Cl)cc3)CC2)cc1.Cl (stereo not shown) | -73.5 |
| CCCCNC(=O)C1CC(c2ccc(C(F)(F)F)cc2)=NO1 (stereo not shown) | 3.73 |
| O=C(C1CCC(C(=O)N2CCCCC2)CC1)N1CCCCC1 (stereo not shown) | 6.09 |
| COCCn1c(SCC(=O)Nc2ccccc2OC)nnc1-c1ccco1 | -13.6 |
| CCn1c(SCC(=O)N2CCCCCC2)nc2ccccc2c1=O | -10.4 |
| CCOc1ccc(N(CC(=O)NCc2cccnc2)S(=O)(=O)c2ccc(F)cc2)cc1 | -13.6 |
| Cc1ccc(C(=O)CSc2cc(C)[nH]c(=O)n2)cc1 | 6.76 |
| CCOc1cc2[nH]c(=O)n(Cc3ccc(C(=O)NCCCN4CCCC4=O)cc3)c(=O)c2cc1OCC | 16.2 |
| CC(OC(=O)c1cccc(S(=O)(=O)N2CCOCC2)c1)C(=O)NC1CCCCC1C (stereo not shown) | 5.52 |
| Cc1cccc(OCCC(=O)Nc2cc(S(=O)(=O)N3CCCCC3)ccc2N2CCOCC2)c1 | 6.71 |
| COc1ccc2nc(NC(=O)CSc3nnc(C)n3N)sc2c1 | 0.177 |
| Br.O=C(CN1CCCCC1CO)c1ccc(OC(F)F)cc1 (stereo not shown) | -68.2 |
| CN(C)CCNc1nc(S(=O)(=O)c2ccccc2)c(Cl)s1 | -56.2 |
| Nc1nc2c(ncn2C2C[C@H](O)[C@@H](CO)O2)c(=O)[nH]1 (stereo partly shown) | 14.4 |
| O=C(NCc1ccc(Cl)cc1)C1CCN(C(=O)c2ccco2)CC1 | -41.4 |
| COc1ccc(-c2nnn(CC(=O)c3ccc4c(c3)OCCO4)n2)cc1OC | 9.3 |
| Cc1ccc(C2(c3ccccc3)NC(=O)N(CC(=O)N(C)C3CCS(=O)(=O)C3)C2=O)cc1C (stereo not shown) | -22 |
| Cn1c(=O)oc2cc(S(=O)(=O)N3CCC(C(=O)NCc4ccc(F)cc4)CC3)ccc21 | -8.93 |
| CCC(C)(C)n1nnnc1C(c1ccccc1OC)N1CCN(C(=O)c2ccco2)CC1 (stereo not shown) | -32.6 |
| Cc1ccc(CN(C(=O)COc2ccc(C)c(C)c2)C2CCS(=O)(=O)C2)o1 (stereo not shown) | -53.6 |
| C=CCN(Cc1nc(-c2ccccc2)no1)C(=O)c1ccoc1C | -4.69 |
| Cc1cccc(N/C(N)=N/c2nc(C)cc(C)n2)c1 | -28 |
